PubChem BioAssay AID2289 (National Center for Advancing Translational Sciences (NCATS), 2010)
In all, about 340,000 compounds went through this assay and about 3,300 (0.97%) were called active. Not shown: some 9% with an inconclusive outcome. Calls follow the shape of the dose curve; as a rule, active = well fitted inhibition curve with a large enough effect; inconclusive = small, poorly fitted or top-dose-only effect, or effect the other way; inactive = flat fitted curve, though single readings scatter. The list shows a part of the results.

Assay: qHTS Assay for Modulators of miRNAs and/or Inhibitors of miR-21; also: nearly all actives have a fitted effect of over 55% in size
Conditions: HeLa miR-21-FLuc reporter, luciferase luminescence, 48 h; actives lower the signal
In short: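 HeLa cells stably expressing CMV-driven firefly luciferase with a downstream miR-21 binding sequence, endogenously expressing miR-21, were treated with titrations (up to about 40uM final) for 48 hours at 37 degree Celsius. Luciferase luminescence was read after lysis.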
Potency is read from the fitted curve at half-maximal effect.

Potency, active:
Cc1cc(/C=C(\C#N)C(=O)Nc2ccccc2F)c(C)[nH]1 0.521 µM, Cc1ccccc1SCCNC(=O)c1ccccc1Br 16.5 µM, O=C(NCCSc1ccccc1)c1ccccc1Cl 1.65 µM, COC(=O)c1sc(NC(=O)CSc2nnnn2C)nc1C 6.56 µM, CNc1nc(C)c(C(=O)OCc2ccccc2)s1 16.5 µM, COC(=O)c1sc(NC(=O)COc2ccccc2)nc1C 7.36 µM, CCOC(=O)c1sc(Nc2ccccc2)nc1C 4.14 µM, CCOC(=O)c1sc(Nc2ccccc2Cl)nc1C 4.65 µM, CCOC(=O)c1sc(NC(=O)c2ccccc2OC)nc1C 0.261 µM, Cc1ccccc1C(=O)N/N=C/c1ccsc1C 2.33 µM, Cc1ccccc1/C=N/NC(=O)c1sccc1C 1.47 µM, O=C(c1cc(-c2ccc(Cl)cc2)on1)N1CCCC1 0.521 µM, CCC1CCCCN1C(=O)c1cc(-c2ccc(Cl)c(Cl)c2)on1 (stereo not given) 7.36 µM, c1ccc(-c2cc(-c3ccccc3)on2)cc1 1.04 µM, O=C(c1cc(-c2ccc(Cl)cc2)on1)N1CCCCCC1 1.47 µM, O=C(c1ccccc1-c1nc(-c2ccccc2)no1)N1CCCC1 18.5 µM, O=C(c1cc(-c2ccccc2)on1)N1CCCCCC1 3.29 µM, COc1ccccc1CCC(=O)Nc1ccc(C)cc1Cl 16.5 µM, Cc1ccc(Sc2ncccc2COC(=O)NC(C)C)cc1 16.5 µM, O=C1N=C(N2CCOCC2)S/C1=C\C=C/c1ccccc1 10.4 µM, Nc1ccccc1-c1nc2ccccc2s1 5.85 µM, Nc1ccc(-c2nc3ccccc3s2)cn1 1.47 µM, N#Cc1ccc(N2Cc3ccccc3C2=NC(=O)c2cccs2)cc1 8.26 µM, CCOC(=O)c1ccc(N2Cc3ccccc3C2=NC(=O)c2cccs2)cc1 3.29 µM, Cc1ccc2[nH]c3c(=S)nc[nH]c3c2c1 3.69 µM, Cc1cc(C(=O)N/N=C/c2cccc([N+](=O)[O-])c2)c(C)n1-c1ccccc1 6.56 µM, CC(C)c1ccc(NC(=O)c2ccccc2NC(=O)C2CC=CCC2C(=O)O)cc1 (stereo not given) 3.69 µM, O=C(Nc1ccc(Cl)c(Cl)c1)c1ccccc1NC(=O)C1CC=CCC1C(=O)O (stereo not given) 6.56 µM, CN(C)C=NC(=O)c1cc(C(=O)c2ccc(C(C)(C)C)cc2)c[nH]1 0.927 µM, Cn1c(CSc2ccccc2)c(C#N)c2ccccc21 14.7 µM
